Shown is part of a subset that was picked to be rich in hits.
12-LOX inh – inhibitors of human 12S-lipoxygenase ALOX12. P18054. purified 12hLO, xylenol orange hydroperoxide absorbance. Potency, µM (top dose mostly 108 µM), without a hit: top-dose activity change, negative = inhibition, hits mostly inhibitors. hit rate 1.1% among 580,000; further: potency means the concentration at half of the fitted maximal effect
Target sequence (P18054 whole entry, looked up): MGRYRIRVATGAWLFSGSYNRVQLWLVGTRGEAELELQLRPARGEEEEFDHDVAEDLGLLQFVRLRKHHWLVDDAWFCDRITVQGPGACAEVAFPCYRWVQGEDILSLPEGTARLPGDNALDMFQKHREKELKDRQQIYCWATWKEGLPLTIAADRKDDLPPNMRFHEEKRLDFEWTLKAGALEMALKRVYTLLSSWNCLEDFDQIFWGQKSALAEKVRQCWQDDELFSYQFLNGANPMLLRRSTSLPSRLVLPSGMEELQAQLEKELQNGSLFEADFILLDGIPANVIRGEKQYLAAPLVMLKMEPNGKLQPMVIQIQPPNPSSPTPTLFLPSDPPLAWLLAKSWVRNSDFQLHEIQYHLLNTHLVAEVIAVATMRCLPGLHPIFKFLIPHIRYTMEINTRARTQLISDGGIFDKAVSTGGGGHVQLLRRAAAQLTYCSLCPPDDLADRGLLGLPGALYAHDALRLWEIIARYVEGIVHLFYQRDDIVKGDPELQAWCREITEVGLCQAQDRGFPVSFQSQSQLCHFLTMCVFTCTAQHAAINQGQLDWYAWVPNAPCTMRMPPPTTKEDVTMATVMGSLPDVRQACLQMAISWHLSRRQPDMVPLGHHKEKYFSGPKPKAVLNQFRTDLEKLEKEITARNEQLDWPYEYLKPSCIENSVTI
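Purified human 12hLO (150 nM final) in 25 mM Hepes, 0.01% Triton X-100, pH 7.0 was preincubated 15 min at room temperature with compound. Then 40 uM arachidonic acid was added, 30 min. Hydroperoxide was read by Fe-XO absorbance ratio 573/405 nm.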
IL-1B inflam inh – blocks inflammasome-driven IL-1 beta release | THP-1 LPS/ATP IL-1B secretion, AlphaLISA, 16 h; active compounds read low | activity change, % at 57.5 µM | hit rate 4.7% among 360,000 | AID 743279; in the data active means activity change below about -50%; inconclusive means mostly about -30% to -49%
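THP-1 cells pretreated 1 hr with compounds (up to 57.5 uM final), then stimulated with LPS (250 ng/mL final) plus ATP (1.25 mM final); secreted IL-1B measured by AlphaLISA after 16 hr, decreased signal indicating inhibition.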
DT40 TDP1 CPT – growth inhibition of DT40 Tdp1-/-;hTDP1 cells with camptothecin (screen for TDP1 inhibitors); chicken DT40 Tdp1-/-;hTDP1 cells + 20 nM CPT, ATP luminescence, 48 h; Potency, µM (highest dose often 46.2 µM), for the others: top-dose activity change, negative = growth inhibition, hits mostly inhibitors; hit rate 12% among 420,000; AID 686979; further: potency means the concentration at half of the fitted maximal effect; nearly all actives have a fitted effect of over 55% in size
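Cell growth measured by CellTiter-Glo luminescence after a minimum 48 h, 37 C compound exposure with 20 nM CPT in Tdp1-knockout DT40 cells stably expressing hTDP1, seeded 400/well; qHTS titration format.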
HT1080 IDH1KD tx – toxicity to HT-1080 IDH1 knockdown cells (counter line); HT-1080 IDH1 knockdown viability, ATP luminescence, 48 h; Potency, µM (top dose mostly 46.1 µM), inactives show at the top dose activity, negative = toxicity, usual class: cytotoxic; hit rate 2% among 360,000; AID 686971;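 further: potency means the concentration at half of the fitted maximal effect; 0% = DMSO wells and -100% = cell-free medium wells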
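Knockdown cells (IDH1KD HT-1080) received compounds 2 h after plating at 750 cells/well and were kept 48 h at 37 °C in 5% FBS RPMI. A CellTiter-Glo luminescence read gave % activity for curve fitting.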
HT1080NT lethal – kills 2HG-producing HT-1080-NT fibrosarcoma cells; HT-1080-NT fibrosarcoma viability, CellTiter-Glo ATP luminescence, 48 h; Potency, µM (highest dose often 46.1 µM), without a hit: at the top dose activity, negative = less viability, actives largely listed as cytotoxic; hit rate 1.6% among 360,000; AID 686970;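 further: NT is the 2HG producing partner of a matched IDH1 knockdown line; potency means the concentration at half of the fitted maximal effect; 0% = DMSO-treated cells and -100% = media-only wells without cells; nearly all actives have a fitted effect of over 55% in size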
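Luminescent CellTiter-Glo readout after 48 hours of compound exposure at 37 degrees C defined viability of HT-1080-NT cells. Activity was normalized to DMSO wells and cell-free media wells; concentration-response curves were fitted and assigned curve classes.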
DT40 TDP1 no CPT – qHTS for Inhibitors of human tyrosyl-DNA phosphodiesterase 1 (TDP1): qHTS in cells in absence of CPT; hit rate 15% among 420,000; DT40 Tdp1-/- hTDP1 cells, no CPT, ATP luminescence, 48 h; Potency, µM (series often up to 46.2 µM), for the others: at the highest dose activity change, negative = growth inhibition, usual class: inhibitors; further: potency means the concentration at half of the fitted maximal effect; nearly all actives have a fitted effect of over 55% in size
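Luminescent ATP content (CellTiter-Glo) served as the growth readout. Knockout chicken DT40 cells expressing human TDP1 were exposed to compounds without camptothecin for a minimum 48 hr at 37 °C.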
Numbers without * were called inactive; ? = inconclusive; nt = no result given; [ ] = remark or other dose. Unless noted, the call rests on the fitted dose curve; in most records, active means well fitted curve in the direction sought with a large enough effect; inconclusive means small, poorly fitted or top-dose-only effect, or another doubt; inactive means no such curve, though single readings can be large; an effect the other way counts as inactive or inconclusive. Unless noted, on the % scale 0 is the no-effect control and ±100 the full control effect.

SMILES	12-LOX inh	IL-1B inflam inh	DT40 TDP1 CPT	HT1080 IDH1KD tx	HT1080NT lethal	DT40 TDP1 no CPT
O=C([C@@H]1C[C@H](F)CN1S(=O)(=O)c1ccccc1F)N1CCc2ccccc2C1	20%	nt	nt	nt	nt	nt
FC(F)(F)c1cc(CCN2CCNC[C@H]2Cc2cccc3ccccc23)cc(C(F)(F)F)c1	?	-105*	8.2µM*	?	-27%	8.2µM*
COc1ccc(N2C(c3ccsc3)=Cc3cc4c(cc3C2c2c[nH]c3ccccc23)OCO4)cc1 (stereo not drawn)	93%	-6	?	?	21µM*	23µM*
COc1ccc(C2CC(c3ccccc3)=NN2C(=O)CSc2ncn[nH]2)cc1 (stereo not drawn)	21%	-71*	?	-10%	1%	-15%
COc1cc([C@@H]2c3cc4c(cc3[C@@H](O[C@@H]3O[C@H]5CO[C@@H](C)O[C@@H]5[C@@H](O)[C@H]3O)[C@@H]3COC(=O)[C@@H]23)OCO4)cc(OC)c1O	0%	nt	?	nt	nt	0.13µM*
Cc1noc(C)c1CN(C(=S)NC1CC2CCC1C2)c1ccccc1 (stereo not drawn)	3%	?	?	-21%	-3%	23µM*
Cc1cc(C(=O)N2CCCCCCNC(=O)[C@@H]3C[C@@H](c4nc(Cc5ccccc5)no4)C[C@@H]32)nn1C	8%	nt	nt	nt	nt	nt
CC(C)COc1cccc(C(=O)N(C)CC(=O)Nc2cccc3ccccc23)c1	?	-19	18µM*	-5%	-5%	18µM*
O=C1C2C3C=CC(C3)C2C(=O)N1CCN1CCN(Cc2ccc([N+](=O)[O-])cc2)CC1 (stereo not drawn)	-6%	13	?	-7%	1%	16µM*
Cc1ccc(CN2C(=O)N(c3ccc(C)c(Cl)c3)S(=O)(=O)c3ccccc32)cc1	-12%	nt	?	nt	nt	?
COc1cccc(C(=O)N2C(C(=O)NCc3ccccc3)COC23CCN(C(=O)CC(C)C)CC3)c1 (stereo not drawn)	48%	nt	nt	nt	nt	nt
CCCCc1cc(C[C@H]2CNCC[C@H]2CC(=O)NCc2cccnc2)no1	-18%[176 µM]	nt	nt	nt	nt	nt
COc1ccc(C(CNC(=O)c2cccc(S(=O)(=O)N3CCCc4ccccc43)c2)N(C)C)cc1 (stereo not drawn)	-15%	-54*	?	?	-4%	?
Cc1cc2oc(=O)cc(CN3CCN(C)CC3)c2cc1C	1%	nt	nt	nt	nt	nt
COc1ccc2[nH]c3c(c2c1)CCNC31CCN(C(=O)CC(C)C)CC1	8%	nt	nt	nt	nt	nt
COc1cc2[nH]c(=O)c(C(=O)NCc3ccccc3Cl)c(O)c2cc1OC	26%	-10	15µM*	3%	19%	18µM*
O=C(NCCCc1ccccc1)c1nn(-c2ccccc2)nc1CO	-30%	nt	?	nt	nt	?
O=C(Nc1nc(COc2ccccc2)cs1)C1CCC1	10%	?	23µM*	-6%	-2%	16µM*
Cc1ccc(C2=NC3(CCN(C(=O)c4ccn[nH]4)CC3)ON2)cc1	29%	nt	nt	nt	nt	nt
O=C(NC1C[C@H]2CC[C@@H](C1)N2C(=O)CC1CCCCC1)c1ccc(F)cc1 (stereo partly drawn)	34%	nt	nt	nt	nt	nt
COc1ccc(/C=C2\SC(=S)N(CCCC(=O)N3CCOCC3)C2=O)cc1OC	-15%	7	2%	-7%	-1%	?
O=C1NC(Cc2ccc(O)cc2)c2nc3cc(F)ccc3c(=O)n2-c2cc3ccccc3cc21 (stereo not drawn)	0%	?	?	18µM*	15µM*	7.3µM*
CCn1c(CO)nnc1C1CC(NC(=O)c2oc3cc(OC)ccc3c2C)C1 (stereo not drawn)	29%	nt	nt	nt	nt	nt
COCCCNC(=O)C1CCN(C(=O)c2cc3sccc3n2Cc2ccc(F)cc2)CC1	2%	26	?	-5%	2%	?

Source: PubChem
